Measured values published in PubChem BioAssay AID1159580 (chemical genetic matrix, 2015).
Among all 5,500 compounds or so, about 2,000 (36%) were called active. Inconclusive results (about 18%) are left out. Rule as the data show it: active = normalized growth mostly below about 0.91 (no sharp cut-off); inconclusive = no clear call, values can overlap the other calls; inactive = mostly above about 0.92. The list shows a part of the results.

Assay: chemical genetic growth profiling, strain panel (AID 1159580);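 also: tested at 20 µM; growth read once vehicle control cultures reached saturation at 30 °C; 1 = growth at the plate median or of vehicle wells; lower values mean less growth of the strain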
Conditions: growth OD

Measured: normalized growth

C[C@]12CCC(=O)C=C1CCC1C2CC[C@@]2(C)C1CC[C@@H]2O (some centres not stated)
inactive: S. cerevisiae deletion strains, locus YJR075W, strain HOC1, hits give low values 0.996 | S. cerevisiae deletion strains, locus YKL009W, strain mrt4, hits give low values 0.957 | S. cerevisiae deletion strains, locus YKL068W, hits give low values 1.03 | S. cerevisiae deletion strains, locus YKL085W, strain MDH1 (second series), hits give low values 1.01 | S. cerevisiae deletion strains, locus YKL085W, strain MDH1, hits give low values 1.01 | S. cerevisiae deletion strains, locus YKL160W, strain elf1, hits give low values 0.994 | S. cerevisiae deletion strains, locus YKL190W, strain CNB1, hits give low values 1.03 | S. cerevisiae deletion strains, locus YKR001C, strain vps1, hits give low values 1.03 | S. cerevisiae deletion strains, locus YKR026C, strain gcn3, hits give low values 1 | S. cerevisiae deletion strains, locus YKR091W, strain srl3, hits give low values 0.991 | S. cerevisiae deletion strains, locus YLL001W, strain dnm1, hits give low values 1 | S. cerevisiae deletion strains, locus YLL026W, hits give low values 0.992 | S. cerevisiae deletion strains, locus YLL041C, strain sdh2, hits give low values 0.99 | S. cerevisiae deletion strains, locus YLR027C, strain aat2, hits give low values 1 | S. cerevisiae deletion strains, locus YLR039C, strain RIC1, hits give low values 1.17 | S. cerevisiae deletion strains, locus YLR058C, strain SHM2, hits give low values 1.02 | S. cerevisiae deletion strains, locus YLR102C, strain apc9, hits give low values 1.03 | S. cerevisiae deletion strains, locus YLR113W, strain HOG1, hits give low values 0.99 | S. cerevisiae deletion strains, locus YLR221C, strain rsa3, hits give low values 0.988 | S. cerevisiae deletion strains, locus YLR258W, strain gsy2, hits give low values 0.993 | S. cerevisiae deletion strains, locus YLR262C, strain YPT6 (second series), hits give low values 0.98 | S. cerevisiae deletion strains, locus YLR262C, strain YPT6, hits give low values 1.18 | S. cerevisiae deletion strains, locus YLR268W, strain sec22, hits give low values 1.01 | S. cerevisiae deletion strains, locus YLR320W, strain mms22, hits give low values 0.946 | S. cerevisiae deletion strains, locus YLR330W, strain CHS5, hits give low values 1.02 | S. cerevisiae deletion strains, locus YLR342W, strain FKS1 (second series), hits give low values 0.983 | S. cerevisiae deletion strains, locus YLR342W, strain FKS1, hits give low values 0.985 | S. cerevisiae deletion strains, locus YLR357W, strain rsc2, hits give low values 1.02 | S. cerevisiae deletion strains, locus YLR370C, strain arc18, hits give low values 0.988 | S. cerevisiae deletion strains, locus YLR371W, strain rom2, hits give low values 1.02 | S. cerevisiae deletion strains, locus YLR384C, strain iki3, hits give low values 1 | S. cerevisiae deletion strains, locus YLR418C, strain cdc73, hits give low values 1.02 | S. cerevisiae deletion strains, locus YML016C, strain PPZ1, hits give low values 1.02 | S. cerevisiae deletion strains, locus YML032C, strain rad52, hits give low values 1.02 | S. cerevisiae deletion strains, locus YML120C, strain ndi1, hits give low values 0.981 | S. cerevisiae deletion strains, locus YML124C, strain tub3, hits give low values 1.03 | S. cerevisiae deletion strains, locus YMR058W, strain fet3, hits give low values 0.993 | S. cerevisiae deletion strains, locus YMR078C, strain ctf18, hits give low values 1.03 | S. cerevisiae deletion strains, locus YMR125W, strain sto1, hits give low values 0.99 | S. cerevisiae deletion strains, locus YMR129W, hits give low values 0.993 | S. cerevisiae deletion strains, locus YMR205C, strain PFK2, hits give low values 0.936 | S. cerevisiae deletion strains, locus YMR223W, strain ubp8, hits give low values 1.01 | S. cerevisiae deletion strains, locus YMR231W, strain pep5, hits give low values 0.999 | S. cerevisiae deletion strains, locus YMR263W, strain SAP30, hits give low values 1.04 | S. cerevisiae deletion strains, locus YMR307W, strain GAS1, hits give low values 1.23 | S. cerevisiae deletion strains, locus YNL067W, strain RPL9B, hits give low values 0.993 | S. cerevisiae deletion strains, locus YNL071W, strain lat1, hits give low values 0.976 | S. cerevisiae deletion strains, locus YNL128W, strain TEP1, hits give low values 1.02 | S. cerevisiae deletion strains, locus YNL153C, strain GIM3, hits give low values 1.02 | S. cerevisiae deletion strains, locus YNL183C, strain NPR1, hits give low values 0.988 | S. cerevisiae deletion strains, locus YNL209W, strain ssb2, hits give low values 1.01 | S. cerevisiae deletion strains, locus YNL233W, strain BNI4, hits give low values 1.04 | S. cerevisiae deletion strains, locus YNL248C, strain rpa49, hits give low values 1 | S. cerevisiae deletion strains, locus YNL250W, strain rad50, hits give low values 1.05 | S. cerevisiae deletion strains, locus YNL271C, strain bni1, hits give low values 1.02 | S. cerevisiae deletion strains, locus YNL298W, strain CLA4, hits give low values 1 | S. cerevisiae deletion strains, locus YNL307C, strain MCK1, hits give low values 0.989 | S. cerevisiae deletion strains, locus YNL322C, strain KRE1 (second series), hits give low values 0.993 | S. cerevisiae deletion strains, locus YNL322C, strain KRE1, hits give low values 1.02 | S. cerevisiae deletion strains, locus YNR049C, strain mso1, hits give low values 0.982 | S. cerevisiae deletion strains, locus YNR052C, strain pop2, hits give low values 0.989 | S. cerevisiae deletion strains, locus YOL006C, strain TOP1, hits give low values 0.971 | S. cerevisiae deletion strains, locus YOL012C, strain htz1 1.89 | S. cerevisiae deletion strains, locus YOL147C, strain pex11, hits give low values 1.03 | S. cerevisiae deletion strains, locus YOR001W, strain rrp6, hits give low values 0.995 | S. cerevisiae deletion strains, locus YOR061W, strain CKA2, hits give low values 1.02 | S. cerevisiae deletion strains, locus YOR069W, strain VPS5, hits give low values 1.01 | S. cerevisiae deletion strains, locus YOR070C, strain gyp1, hits give low values 0.988 | S. cerevisiae deletion strains, locus YOR080W, strain dia2, hits give low values 0.983 | S. cerevisiae deletion strains, locus YOR083W, strain WHI5, hits give low values 0.983 | S. cerevisiae deletion strains, locus YOR106W, strain vam3, hits give low values 0.96 | S. cerevisiae deletion strains, locus YOR136W, strain idh2, hits give low values 1.04 | S. cerevisiae deletion strains, locus YOR144C, strain elg1, hits give low values 1.03 | S. cerevisiae deletion strains, locus YOR184W, strain ser1, hits give low values 0.98 | S. cerevisiae deletion strains, locus YOR231W, strain MKK1, hits give low values 0.99 | S. cerevisiae deletion strains, locus YOR265W, strain rbl2, hits give low values 0.989 | S. cerevisiae deletion strains, locus YOR270C, strain vph1, hits give low values 0.936 | S. cerevisiae deletion strains, locus YOR290C, strain snf2, hits give low values 0.967 | S. cerevisiae deletion strains, locus YOR316C, strain cot1, hits give low values 1.03 | S. cerevisiae deletion strains, locus YPL051W, strain arl3, hits give low values 1 | S. cerevisiae deletion strains, locus YPL055C, strain LGE1, hits give low values 1.07 | S. cerevisiae deletion strains, locus YPL078C, strain atp4, hits give low values 0.997 | S. cerevisiae deletion strains, locus YPL106C, strain sse1, hits give low values 1.05 | S. cerevisiae deletion strains, locus YPL240C, strain hsp82, hits give low values 0.978 | S. cerevisiae deletion strains, locus YPL241C, strain CIN2, hits give low values 1.03 | S. cerevisiae deletion strains, locus YPL256C, strain CLN2, hits give low values 1.06 | S. cerevisiae deletion strains, locus YPR119W, strain clb2, hits give low values 1.02 | S. cerevisiae deletion strains, locus YPR141C, strain kar3, hits give low values 1.04 | S. cerevisiae deletion strains, locus YPR163C, strain tif3, hits give low values 1.04 | S. cerevisiae deletion strains, locus YPR167C, strain met16, hits give low values 1.03 | S. cerevisiae deletion strains, strain wtn01, hits give low values 0.989 | S. cerevisiae strains, strain wild type, hits give low values 1.01
